Each sequence was assayed against TMEM22 (assay: pooled miR-30 sensor sort-seq; sequence = guide strand). Details: shRNA.
ATTGTCTTCATCAACAATGTTT showed a sensor-assay potency score (higher = more potent) of -0.906.
In the case of TTTCTTTGGATTTTCCTCCATA, the sensor-assay potency score (higher = more potent) is reported as -0.74.
With TTTTTTTCTGCAAAGCTCTGGA the sensor-assay potency score (higher = more potent) was 0.243.
Sequence TTGATCATTGGGTCTTCTGTTG has a sensor-assay potency score (higher = more potent) of -0.772.
Work on TTGTCCAATCTCATTGATCATT yielded a sensor-assay potency score (higher = more potent) of -1.19.
In the case of TTCACCATCACTGTGTTGGGAT, the sensor-assay potency score (higher = more potent) is reported as 0.611.
TAACACACAACTAACACAGATA gave a sensor-assay potency score (higher = more potent) of -0.611.
Work on TATAACACAAAAGACATTCATA yielded a sensor-assay potency score (higher = more potent) of -0.457.
TTAACAAAGAATTGTCTTCATC was tested, and the sensor-assay potency score (higher = more potent) was -1.39.
TAAAAGAAGAGTCGTAATCTGT gave a sensor-assay potency score (higher = more potent) of -0.127.
In the case of TAGTATTTCCTGGTAGTCCTGC, the sensor-assay potency score (higher = more potent) is reported as -0.0251.

Each sequence was assayed against TMEM231 in the same assay as above. Details: shRNA.
AACACGAAGATCTTGATTCTTT gave a sensor-assay potency score (higher = more potent) of -0.0929.
In the case of TCTCTAGTCGAAACGAGCGGGA, the sensor-assay potency score (higher = more potent) is reported as -0.413.
Sequence TTCTGAAACACGAAGATCTTGA has a sensor-assay potency score (higher = more potent) of 0.224.
In the case of TGAGGTCGTAGTCATAGGCAAA, the sensor-assay potency score (higher = more potent) is reported as -1.58.
Work on TTCTCTAGTCGAAACGAGCGGG yielded a sensor-assay potency score (higher = more potent) of 0.0646.
For TAGCATTAATCACAAATGGAGC, the sensor-assay potency score (higher = more potent) was -1.05.
Further: reference of the scale not given here.
